Results reported in PubChem BioAssay (NCI).
The panel holds about 79,000 compounds, 15% with a hit somewhere; the sample as a whole holds those more often. Values without a mark were called inactive. Calls of active or inactive are those of the source. No stated cut-off is given here; in the data, active means growth inhibition above about 70%; inactive means the rest.

Experiment: NCI Yeast Anticancer Drug Screen. Data for the bub3 strain (AID 167)
Conditions: S. cerevisiae bub3 mutant strain, at 50.0 µM, stronger effect = higher value
Protocol: Growth inhibition of yeast strains with defined genetic alterations is measured as a screen for potential anti-cancer activity. Selected strains with alterations in DNA damage repair or cell cycle control were exposed to compounds and growth inhibition was measured relative to vehicle treated controls. The strain used in this assay is bub3

SMILES	growth inhibition
CCCC[C@H]1C(=O)O[C@H](C)[C@H](NC(=O)c2cccc(NC=O)c2O)C(=O)O[C@@H](C)[C@@H]1OC(=O)CC(C)C	13.6%
CN1CCCC1c1ccc[n+](C)c1 (stereo not given)	2.1%
CCOP(O)OCC	-5.2%
C=C1C(=O)OC2CCN3CC=C(COC(=O)C(C)(O)C4(CO4)C1C)C23 (stereo not given)	-35.5%
CC(Oc1ccc(-c2ccccc2)cc1)C(=O)O (stereo not given)	-13.1%
CCCCCCCCSP(SCCCCCCCC)SCCCCCCCC	1.25%
NNC(=O)CCC(N)C(=O)O (stereo not given)	-17.4%
C[Si](C)(C)[C@@]1([Se]c2ccccc2)CC[C@@H]1C(=O)c1ccccc1	-27.4%
BrP(Br)(c1ccccc1)(c1ccccc1)c1ccccc1	10.7%
CC(=N/O)/C(C)=N\O	-0.4%
CC1N=C(c2ccccc2)C2(c3ccccc3)C(C)N12 (stereo not given)	-10.3%
Cc1cc([N+](=O)[O-])c(N)c([N+](=O)[O-])c1	-10.8%
Cc1ccc(C(=O)C(C)N)cc1C (stereo not given)	1.6%
ClCc1ccc(Cl)c(Cl)c1	1.5%
Oc1ccc(Nc2ncnc3nc[nH]c23)cc1CN(CCCl)CCCl	-15.5%
COC(=O)C(CCC(=O)O)NC(=O)OCc1ccccc1 (stereo not given)	4.55%
Nc1ccc([N+](=O)[O-])cc1	-14.7%
CC1CCC2C(C)C3C(CC4C5CCC6CC(O)CCC6(C)C5CCC43C)N2C1 (stereo not given)	-18.4%
c1ccc2nc(-c3ccc4ccccc4n3)ccc2c1	-13.7%
CC(C)(Br)[N+](=O)[O-]	10.8%

SMILES	growth inhibition
CC1(C)c2ccccc2C(c2ccccc2)(c2ccccc2)[N+]1(C)C	22.2%
S=C(N=Nc1ccccc1)NNc1ccccc1.[Ni]	26.8%
NC(=O)Nc1ccc([As]=O)cc1 (stereo not given)	-15.2%
CC(Cl)CN1CCN(CC(C)Cl)CC1 (stereo not given)	31.9%
COc1cc(C)c(C(CC(=O)O)CC(=O)N(CCCl)CCCl)cc1C(C)C (stereo not given)	4.5%
O=C1NC(=O)C2(c3ccccc3)CCN1C2=O (stereo not given)	-12.2%
COc1ccc2c(c1)C1(C)CCN(CCc3ccccc3)C(C2)C1C (stereo not given)	6.25%
O=[As](O)(O)c1cccc(O)c1	9.25%
CN(C)C(=O)C(CC[N+](C)(C)C)(c1ccccc1)c1ccccc1	-3.9%
CC(=O)Nc1cc([As](C)(=O)O)ccc1O	-9.65%
O=[As](O)(O)CC(Br)CBr (stereo not given)	41.1%
CCOC(=O)C[S][Sn]([Cl])([Cl])[S]CC(=O)OCC	-5.2%
CC(=O)C1(O)CCC2(O)C3(O)CC=C4CC(O)CCC4(C)C3CC(OC(=O)c3ccc(O)cc3)C12C (stereo not given)	-1.6%
CCCCOP(=S)(N1CCCCC1)N1CCCCC1	2.6%
O=C1N=NC(Cl)c2ccccc21 (stereo not given)	-17.9%
O=c1ccn(C2OC(CO)C(O)C2[Se]c2ccccc2)c(=O)[nH]1 (stereo not given)	7.2%
CCC[CH2][Sn]1([CH2]CCC)[O]CC2(CCCCC2)C[O]1	99.7% (active)
CCCCP(CCCC)CCCC	51%
Cn1cnc([N+](=O)[O-])c1[Se]c1nc(N)nc2nc[nH]c12	-7.65%
C[Si]1(C)CCCC2(C1)C(=O)NC(=O)NC2=O	-4.2%
